A selection: hits, their analogues and other compounds. The true share with any hit is near 12%.
PI5P4Ka inh – blocks human PI5P4K alpha kinase activity. P48426. PI5P4Kalpha enzyme, ADP-Glo luminescence, 60 min; stronger effect = lower value. max response, %. 330,000 tested, 1.2% active; active = max response of -50% or lower; inconclusive = between -30% and -50%; inactive = -30% or higher; also: value at the top dose of about 77 µM; % is scaled to controls: 0 for no effect and ±100 for the full control effect
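Human PI5P4Kalpha with substrate in 0.038 M HEPES pH 7.4, 0.28 mM EGTA, 0.1% CHAPS, 5% DMSO; reaction started with 5 microM ATP (final), 60 min at room temperature. ADP formed read by ADP-Glo luminescence.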
BAZ2B block – inhibitors of human BAZ2B bromodomain; AlphaScreen BAZ2B-H3K14Ac peptide displacement; Potency, µM (top dose mostly 114 µM), without a hit: at the highest dose activity change, negative = inhibition, hits mostly inhibitors; Q9UIF8; 360,000 tested, 4.4% active; AID 504333; also: potency is read from the fitted curve at half-maximal effect; % is scaled to controls: 0 for no effect and ±100 for the full control effect; nearly all actives have a fitted effect of over 60% in size
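BAZ2B (50 nM) with biotin-H3(5-23)K14Ac peptide (50 nM) in PBS pH 7.4, 0.01% Tween-20, preformed 30 min, then compound 30 min at room temperature; top concentration 110uM. AlphaScreen streptavidin donor/nickel chelate acceptor beads (10 ug/mL final), 20 min dark, signal read.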
HP1b chromo inh – blocks HP1-beta chromodomain binding to methylated histone tails | AlphaScreen HP1-beta / biotin-H3K9me3 peptide binding | Potency, µM (top dose mostly 114 µM), for the others: at the highest dose activity change, negative = inhibition, hits mostly inhibitors | 390,000 tested, 0.56% active | AID 540317; also: potency is read from the fitted curve at half-maximal effect; nearly all actives have a fitted effect of over 70% in size
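HP1-beta protein (50 nM final) preincubated 30 min at room temperature with biotinylated H3(1-18)K9me3 peptide (50 nM) in PBS pH 7.4, 0.01% Tween-20, then compound added for 30 min. AlphaScreen streptavidin donor/nickel chelate acceptor beads (10 ug/mL final), 30 min dark, luminescence read.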
JMJD2A Tudor – JMJD2A Tudor domain (human) inhibition; O75164; AID 504339; Potency, µM (top dose mostly 114 µM), inactives show top-dose activity change, negative = inhibition, usual class: inhibitors; 390,000 tested, 4.4% active; AlphaScreen JMJD2A-Tudor / H3K4me3 peptide binding; also: potency is read from the fitted curve at half-maximal effect; % is scaled to controls: 0 for no effect and ±100 for the full control effect; nearly all actives have a fitted effect of over 50% in size
G9a block – blocks human histone lysine methyltransferase G9a; Q96KQ7; G9a H3K9 monomethylation, AlphaScreen, 2 h; Potency, µM (titrated, usually from 102 µM), for the others: at the top dose activity, negative = inhibition, hits mostly inhibitors; 350,000 tested, 8.8% active; AID 504332; also: potency is read from the fitted curve at half-maximal effect; % is scaled to controls: 0 for no effect and ±100 for the full control effect; nearly all actives have a fitted effect of over 75% in size
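Chemiluminescent proximity detection of H3K9 monomethylation, read after 10 min bead incubation in the dark. Reaction: 20 nM G9a, 500 nM biotin-H3K9 peptide, 20 uM SAM cofactor, 2 h, room temperature, following 15 min enzyme-compound preincubation.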
PLK1 PBD inh – PLK1 (human) polo-box domain binding inhibition; P53350; Plk1 PBD binding of FITC phosphopeptide, fluorescence polarization; Potency, µM, without a hit: max response, negative = inhibition, hits mostly inhibitors; 360,000 tested, 2.8% active; also: potency is read from the fitted curve at half-maximal effect; series mostly up to about 57 µM; % is scaled to controls: 0 for no effect and ±100 for the full control effect; nearly all actives have a fitted effect of over 65% in size
Starred values were filed as active, the others as inactive; [ ] = dose if it differs, or a comment. Unless noted, calls follow the shape of the dose curve; as a rule, active = well fitted curve in the direction sought with a large enough effect; inconclusive = small, poorly fitted or top-dose-only effect, or another doubt; inactive = no such curve, though single readings can be large; an effect the other way counts as inactive or inconclusive.

How did CCN(CC)CCNC(=O)c1ccc(NC(=O)C2CC(=O)N(c3ccc4c(c3)OCCO4)C2)cc1 (centres undefined) do in these assays?
PI5P4Ka inh: 5; BAZ2B block: 0%; HP1b chromo inh: 13%; JMJD2A Tudor: -9%; G9a block: 40µM*; PLK1 PBD inh: -27%

What do the screens show for `CC1CN(c2oc(Cc3cccc4ccccc34)nc2C#N)CC(C)O1` (centres undefined)?
PI5P4Ka inh: 3; BAZ2B block: inconclusive; HP1b chromo inh: -47%; JMJD2A Tudor: inconclusive; G9a block: 25µM*; PLK1 PBD inh: 2%

Results for c1cc(C2CCN(Cc3nc(-c4ccc5c(c4)OCO5)no3)CC2)ccn1 ?
PI5P4Ka inh: 3; BAZ2B block: 56µM*; HP1b chromo inh: 10%; JMJD2A Tudor: 79µM*; G9a block: 3.5µM*; PLK1 PBD inh: -8%

How did O=C(NC1CCCCC1)C(c1cccs1)N(CCCN1CCOCC1)C(=O)c1ccc(-c2ccccc2)[nH]1 (centres undefined) do in these assays?
PI5P4Ka inh: 20; BAZ2B block: 50µM*; HP1b chromo inh: inconclusive; JMJD2A Tudor: inconclusive; PLK1 PBD inh: -26%

What do the screens show for `Cc1cccc(C)c1OCC(N)C(C)C` (centres undefined)?
PI5P4Ka inh: 6; BAZ2B block: 71µM*; HP1b chromo inh: 33%; JMJD2A Tudor: 0%; G9a block: 3.8µM*; PLK1 PBD inh: -3%

How did CCOc1ccccc1C(=O)NCC(c1ccc(N(C)C)cc1)N1CCc2ccccc21 (centres undefined) do in these assays?
BAZ2B block: 5.6µM*; HP1b chromo inh: inconclusive; JMJD2A Tudor: 10µM*; G9a block: 13µM*

What do the screens show for `CCC(C)(C)n1nnnc1C(C(C)C)N1CCN(C(=O)c2ccco2)CC1` (centres undefined)?
PI5P4Ka inh: 4; BAZ2B block: -11%; HP1b chromo inh: 17%; JMJD2A Tudor: -3%; G9a block: -8%; PLK1 PBD inh: -3%

What do the screens show for `CCN(CC)C(=O)Cc1cc(C(=O)O)c2ccccc2n1`?
BAZ2B block: -34%; HP1b chromo inh: 19%; JMJD2A Tudor: -12%; G9a block: -6%[59 µM]; PLK1 PBD inh: 3%

What do the screens show for `O=C(CCCOc1ccc(Cl)cc1Cl)Nc1ccccc1C(=O)O`?
PI5P4Ka inh: -1; BAZ2B block: -1%; HP1b chromo inh: 32%; JMJD2A Tudor: -13%; G9a block: -3%; PLK1 PBD inh: -10%

Results for COCCCn1c(C)csc1=Nc1cccnc1 ?
PI5P4Ka inh: 8; BAZ2B block: -25%; HP1b chromo inh: 33%; JMJD2A Tudor: -15%; G9a block: 18%[59 µM]; PLK1 PBD inh: -3%

What do the screens show for `COc1ccccc1C(=O)COC(=O)c1nc2nc(C)cc(C)n2n1`?
PI5P4Ka inh: 8; BAZ2B block: 23%; HP1b chromo inh: 14%; JMJD2A Tudor: -12%; G9a block: -38%; PLK1 PBD inh: 3%

What do the screens show for `CCOC(=O)/C(C#N)=C(C)/C=C1\Sc2ccccc2N1CC`?
PI5P4Ka inh: 16; BAZ2B block: 4%; HP1b chromo inh: 11%; JMJD2A Tudor: -13%; G9a block: -4%[59 µM]; PLK1 PBD inh: -17%

Results for Cc1cccc(N(Cc2cc(=O)[nH]c3ccccc23)C(=O)CCl)c1 ?
PI5P4Ka inh: -16; BAZ2B block: -17%; HP1b chromo inh: -3%; JMJD2A Tudor: 56µM*; G9a block: 5.6µM*; PLK1 PBD inh: -10%

Results for O=C(CSc1nc(-c2ccc(F)cc2)cc(C(F)(F)F)n1)NCc1cccs1 ?
PI5P4Ka inh: -4; BAZ2B block: -11%; HP1b chromo inh: 46%; JMJD2A Tudor: 8%[57.1 µM]; G9a block: -3%[59 µM]; PLK1 PBD inh: -9%

Results for CSc1cc(-c2ccc(Cl)cc2)c(C(=O)NC(C)C)s1 ?
PI5P4Ka inh: inconclusive; BAZ2B block: 7%; HP1b chromo inh: -7%; JMJD2A Tudor: inconclusive; G9a block: 27%; PLK1 PBD inh: 3µM*

What do the screens show for `CC(C)NC(=O)C1C(c2ccccc2)=Nc2ccccc2N1C(=O)c1ccc(C(F)(F)F)cc1` (centres undefined)?
PI5P4Ka inh: -6; PLK1 PBD inh: -13%

Results for O=C(OCC(=O)N1CCN(c2ccccc2)CC1)c1ccc(Cl)nc1 ?
PI5P4Ka inh: -6; BAZ2B block: -1%; HP1b chromo inh: 13%; JMJD2A Tudor: -2%; G9a block: inconclusive; PLK1 PBD inh: -8%

What do the screens show for `Cc1cnc(C(=O)NC2CCSc3ccccc32)cn1` (centres undefined)?
PI5P4Ka inh: -13; BAZ2B block: -26%; HP1b chromo inh: 57%; JMJD2A Tudor: -5%; G9a block: 45µM*; PLK1 PBD inh: 3%

How did Cn1nnc2c(N3CCN(Cc4ccccc4)CC3)ncnc21 do in these assays?
HP1b chromo inh: 39%; JMJD2A Tudor: -10%

Results for COc1ccc(-n2ccnc(NCc3ccc(C)cc3)c2=O)cc1OC ?
BAZ2B block: -29%; HP1b chromo inh: 24%; JMJD2A Tudor: -7%; G9a block: -25%[59 µM]

What do the screens show for `O=C(CSc1nc2ccccc2n1CCc1ccccc1)NC1CCS(=O)(=O)C1` (centres undefined)?
PI5P4Ka inh: 1; BAZ2B block: -5%; HP1b chromo inh: 42%; JMJD2A Tudor: -7%; G9a block: 2µM*; PLK1 PBD inh: -4%

What do the screens show for `COc1cc2ccnc(Cc3cccc(OC)c3OC)c2cc1OC`?
PI5P4Ka inh: 7; BAZ2B block: -13%; HP1b chromo inh: 14%; JMJD2A Tudor: 79µM*; G9a block: 1%; PLK1 PBD inh: 27µM*

What do the screens show for `O=C(Cn1cnc([N+](=O)[O-])c1)Nc1ccccc1C(F)(F)F`?
PI5P4Ka inh: -1; BAZ2B block: 16%; HP1b chromo inh: 23%; JMJD2A Tudor: inconclusive; PLK1 PBD inh: 30µM*

How did O=c1c2c3c(sc2nc(NCCO)n1-c1ccccc1)CCCC3 do in these assays?
PI5P4Ka inh: 8; BAZ2B block: -1%; HP1b chromo inh: 38%; JMJD2A Tudor: -4%; G9a block: -18%; PLK1 PBD inh: -6%

Results for CCc1ccc2nc(N(CCN(C)C)C(=O)c3ccc4ccccc4c3)sc2c1 ?
PI5P4Ka inh: 4; BAZ2B block: inconclusive; HP1b chromo inh: 5%; JMJD2A Tudor: inconclusive; G9a block: 79µM*; PLK1 PBD inh: -27%

What do the screens show for `COc1ccc(N2CCN(C(=O)CCCOc3cc(=O)n(C)c4ccccc34)CC2)cc1`?
BAZ2B block: inconclusive; HP1b chromo inh: -6%; JMJD2A Tudor: inconclusive; G9a block: 79µM*; PLK1 PBD inh: -2%

How did COc1cccc2cc(-c3csc(CCn4nc(C)cc4C)n3)c(=O)oc12 do in these assays?
PI5P4Ka inh: -16; BAZ2B block: -1%; HP1b chromo inh: -12%; JMJD2A Tudor: -3%[11.4 µM]; G9a block: 1%[12.7 µM]; PLK1 PBD inh: -27%

How did Cn1c(=O)c2ncn(CC(=O)NC3CCCCCC3)c2n(C)c1=O do in these assays?
PI5P4Ka inh: 9; BAZ2B block: -4%; HP1b chromo inh: 14%; JMJD2A Tudor: 3%; G9a block: 14µM*; PLK1 PBD inh: -3%

Screening data as filed in PubChem BioAssay.
